High-throughput results (PubChem)
HTT aggregate = qHTS Multiplex Assay to Identify Dual Action Probes in a Cell Model of Huntington: Aggregate Formation (GFP); AID 1688, 2009; PC12 HttQ103-GFP aggregates, Acumen cytometry, 40 h; actives 1.1% (n = 220,000); Potency, µM (highest dose often 46.1 µM), inactives show top-dose activity change, negative = inhibition, hits mostly inhibitors; further: potency means the concentration at half of the fitted maximal effect; on the % scale 0 is the no-effect control and ±100 the full control effect; nearly all actives have a fitted effect of over 60% in size
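Huntingtin Q103 exon 1–GFP aggregates in induced PC12 cells (100 nM tebufenozide) were quantified by cytometry from lysates, with compounds dosed in titration.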
HTT cytoprotect = qHTS Multiplex Assay to Identify Dual Action Probes in a Cell Model of Huntington: Cytoprotection (ATP); PC12 HTT-Q103 induced, cytoprotection, ATP luminescence, 40 h; Potency, µM (series often up to 56.4 µM), inactives show cytoprotection (ATP increase), hits mostly activators; actives 0.14% (n = 230,000); AID 1471, 2008; further: potency means the concentration at half of the fitted maximal effect; % of control where 0% means no effect; nearly all actives have a fitted effect of over 45% in size
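PC12 cells stably carrying ecdysone-inducible Htt exon 1 (Q103)–GFP were induced with 100 nM tebufenozide (final) alongside library compounds in a dose series. Cytoprotection was scored as retained ATP by ATPlite luminescence.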
IMPase cell inh = qHTS Assay for Identifying the Cell-Membrane Permeable IMPase Inhibitors | Inositol monophosphatase 1 (Rattus norvegicus), P97697 | CHO-M1 cells, IP1 accumulation, HTRF TR-FRET ratio | inhibition (IP1 accumulation), % at 46.1 µM | 120,000 tested, under 10 active; active means well fitted curve in the direction sought with a large enough effect in the signal ratio, not every such curve was filed as active; inconclusive means small, poorly fitted or top-dose-only effect, or a change in a side signal; inactive means no such curve, though single readings can be large or run the other way; the % refers to the signal ratio;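 further: cells stimulated with carbachol in lithium chloride buffer; plate controls were DMSO basal wells for no effect and reference inhibitor wells for full effect; higher means more IMPase inhibition seen as more IP1 and lower FRET ratio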
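CHO-M1 cells (CHO stably expressing M1 receptor), compound up to 46 uM final, stimulated with carbachol (50 uM as added) in buffer with 50mM LiCl, pH 7.4, 30 min at 37C. Cytosolic IP1 read by TR-FRET; AC50 from Hill fits.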
ALDH1A1 block = qHTS Assay for Inhibitors of Aldehyde Dehydrogenase 1 (ALDH1A1); Purified ALDH1A1, NADH fluorescence, propionaldehyde substrate; Potency, µM (top dose mostly 75.3 µM), for inactives: top-dose activity, negative = inhibition, hits mostly inhibitors; actives 7.3% (n = 220,000); AID 1030, 2008; active means well fitted inhibition curve with a large enough effect, not every such curve was filed as active; inconclusive means small, poorly fitted or top-dose-only effect, or another doubt; inactive means no such curve, though single readings can be large or run the other way;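 further: potency means the concentration at half of the fitted maximal effect; plate controls were no enzyme wells and a reference inhibitor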
Target sequence (P00352 whole entry, looked up): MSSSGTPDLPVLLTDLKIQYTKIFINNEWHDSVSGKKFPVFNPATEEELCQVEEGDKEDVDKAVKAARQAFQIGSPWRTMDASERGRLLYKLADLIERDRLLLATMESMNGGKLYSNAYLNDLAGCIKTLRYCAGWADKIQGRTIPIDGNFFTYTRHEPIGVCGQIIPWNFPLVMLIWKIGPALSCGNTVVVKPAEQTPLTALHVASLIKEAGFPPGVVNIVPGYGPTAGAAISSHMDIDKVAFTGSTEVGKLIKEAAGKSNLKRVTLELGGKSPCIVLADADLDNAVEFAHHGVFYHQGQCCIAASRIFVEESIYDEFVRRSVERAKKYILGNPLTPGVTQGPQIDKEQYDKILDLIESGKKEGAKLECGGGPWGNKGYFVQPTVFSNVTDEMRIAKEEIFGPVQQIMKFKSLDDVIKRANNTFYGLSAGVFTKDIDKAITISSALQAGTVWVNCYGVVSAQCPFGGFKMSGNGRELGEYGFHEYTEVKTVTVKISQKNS
IMPase Li cell = qHTS Assay for Identifying the Cell-Membrane Permeable IMPase Inhibitors: Potentiation with Lithium; CHO-M1 cells, IP1 TR-FRET (IP-One), carbachol + lithium; Potency, µM (doses to about 59.4 µM), for the others: at the top dose activity, negative = IMPase inhibition, most hits filed as inhibitors; actives 0.35% (n = 210,000); AID 1457, 2008;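 further: IP1 builds up when IMPase is blocked and the TR-FRET signal falls; potency means the concentration at half of the fitted maximal effect; plate controls were basal vehicle for no effect and high inhibitor control for full effect; nearly all actives have a fitted effect of over 50% in size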
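CHO cells stably expressing M1 receptor (2000/well, cultured 16–30 h) treated 30 min at 37C with compound plus low lithium. Cytosolic IP1 by TR-FRET (665/620 ratio and 620 channel) after 10 min lysis; AC50 by Hill fit.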
HPGD inh = qHTS Assay for Inhibitors of HPGD (15-Hydroxyprostaglandin Dehydrogenase). 15-hydroxyprostaglandin dehydrogenase [NAD(+)] (Homo sapiens), P15428. purified HPGD, NADH fluorescence kinetic, PGE2 substrate. Potency, µM, for the others: at the top dose activity change, negative = inhibition, hits mostly inhibitors. actives 4.3% (n = 150,000). AID 894, 2007; active means well fitted inhibition curve with a large enough effect, not every such curve was filed as active; inconclusive means small, poorly fitted or top-dose-only effect, or another doubt; inactive means no such curve, though single readings can be large or run the other way; further: potency means the concentration at half of the fitted maximal effect; on the % scale 0 is the no-effect control and ±100 the full control effect
Target sequence (P15428 whole entry, looked up): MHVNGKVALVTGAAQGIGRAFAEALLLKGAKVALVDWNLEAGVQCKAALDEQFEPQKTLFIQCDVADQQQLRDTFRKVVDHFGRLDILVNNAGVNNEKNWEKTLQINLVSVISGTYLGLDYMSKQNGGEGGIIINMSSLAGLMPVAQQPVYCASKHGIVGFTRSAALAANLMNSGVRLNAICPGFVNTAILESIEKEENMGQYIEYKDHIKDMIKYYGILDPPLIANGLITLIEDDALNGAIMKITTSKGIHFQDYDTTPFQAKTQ
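20 nM HPGD preincubated 15 min at room temperature with compound in 50 mM Tris-HCl pH 8, 0.01% Tween 20. Started with 1 mM NAD+ and 30 uM prostaglandin E2; NADH fluorescence (360/450 nm) read 5 times over 30-s intervals, last minus first.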
Numbers without * were called inactive; [ ] = remark or other dose. Only some compounds are listed: those with a hit (about 9.4% of all), similar ones and a draw of the others. Unless noted, the call rests on the fitted dose curve; in most records, active means well fitted curve in the direction sought with a large enough effect; inconclusive means small, poorly fitted or top-dose-only effect, or another doubt; inactive means no such curve, though single readings can be large; an effect the other way counts as inactive or inconclusive.

Screening CN1/C(=C/C(=S)NC(=O)C2(C)CC2(Cl)Cl)C(C)(C)c2ccccc21 (centres undefined) returned HTT aggregate inconclusive, HTT cytoprotect 8%, ALDH1A1 block 4µM* and IMPase Li cell 6%.
Screening N#Cc1ccccc1Sc1ccccc1C(=O)OCC(=O)NC12CC3CC(CC(C3)C1)C2 returned HTT aggregate 2%, HTT cytoprotect 19%[10 µM], ALDH1A1 block -5%, IMPase Li cell 6% and HPGD inh 13µM*.
For COCCN1C(=O)/C(=C/c2ccc(OCc3ccc(C(=O)O)cc3)c(OC)c2)SC1=Nc1ccccc1 the results were HTT aggregate inconclusive, ALDH1A1 block 1.1µM*, IMPase Li cell 7% and HPGD inh -8%.
O=C(c1cccc(Cl)c1)N1CCN(c2ccccn2)CC1 was read as HTT aggregate 4%, HTT cytoprotect 5%, IMPase cell inh 0, ALDH1A1 block inconclusive, IMPase Li cell 35%[38.3 µM] and HPGD inh -12%.
`O=C1NCCN(Cc2ccc(Cl)c(F)c2)C1CC(=O)N1CCCCO1` (centres undefined) gave HTT aggregate 26%[9.22 µM], HTT cytoprotect 26%[10 µM], ALDH1A1 block 25µM* and IMPase Li cell 0%.
`COc1ccc(S(=O)(=O)N2CCCCC2)cc1` gave HTT aggregate -19%, HTT cytoprotect -9%, IMPase cell inh inconclusive, ALDH1A1 block 5%, IMPase Li cell 5%[38.3 µM] and HPGD inh -4%.
Screening CC(=C/c1ccco1)/C=N/NC(=O)Cc1cccn1C returned HTT aggregate inconclusive, HTT cytoprotect -5%[1.9 µM], IMPase cell inh 15, ALDH1A1 block 25µM*, IMPase Li cell -2% and HPGD inh -26%.
For CC(c1ccon1)N(C)Cc1cn(Cc2ccccc2)nc1-c1ccc2c(c1)OCO2 (centres undefined) the results were HTT aggregate 14µM*, HTT cytoprotect -74% and ALDH1A1 block 2%.
Screening CCN(CC)S(=O)(=O)c1ccc(N2CCOCC2)c(NC(=O)c2cc([N+](=O)[O-])ccc2Cl)c1 returned HTT aggregate -21%, HTT cytoprotect -21%, ALDH1A1 block inconclusive and IMPase Li cell 4%.
N#Cc1c(NC(=O)C2CC(c3ccccc3Cl)=NO2)sc2c1CCC2 (centres undefined) was read as HTT aggregate 25%, HTT cytoprotect 3%, IMPase cell inh -4, ALDH1A1 block inconclusive, IMPase Li cell 5%[38.3 µM] and HPGD inh inconclusive.
`O=C(c1csnn1)N1CCC2(CCCN(c3ccc(-c4ccccc4)cc3)C2)CC1` gave HTT cytoprotect 0%, ALDH1A1 block -13%, IMPase Li cell 2% and HPGD inh -13%.
Screening CCn1c(SCC(=O)N2CCCCC2)nc2c(c1=O)SC(C)C2 (centres undefined) returned HTT aggregate -6%, HTT cytoprotect -17%[10 µM], IMPase cell inh inconclusive, ALDH1A1 block 22µM*, IMPase Li cell 36%[38.3 µM] and HPGD inh -19%.
For CCOC(=O)CC(=O)CSc1nc2nc(C)cc(C)n2n1 the results were HTT aggregate 2%, HTT cytoprotect -12%[0.074 µM], IMPase cell inh 7, ALDH1A1 block 13µM*, IMPase Li cell 9%[38.3 µM] and HPGD inh 16µM*.
`S=C(Nc1ccc2cn[nH]c2c1)Nc1ccc2cn[nH]c2c1` gave HTT cytoprotect -1%[10 µM], ALDH1A1 block inconclusive, IMPase Li cell -8% and HPGD inh -3%.
O=C(OCn1ncc(Cl)c(Cl)c1=O)c1ccccc1Cl was read as HTT aggregate inconclusive, HTT cytoprotect 3%, IMPase cell inh -14, ALDH1A1 block 2µM*, IMPase Li cell 6%[38.3 µM] and HPGD inh -28%.
`CCOC(=O)c1nc(C)sc1-c1ccnn1S(=O)(=O)c1ccc(C)cc1` gave HTT aggregate 1%[9.22 µM], HTT cytoprotect 9%[10 µM] and ALDH1A1 block 3.2µM*.
`COc1ccc(OCCC(=O)NC2CCCCC2)cc1` gave HTT aggregate 22%, ALDH1A1 block -1% and IMPase Li cell 1%.
For Fc1ccc(CSc2nnc(-c3ccncc3)o2)cc1 the results were HTT aggregate inconclusive, HTT cytoprotect -12%, ALDH1A1 block -19% and IMPase Li cell -4%.
For COc1ccc(NC(=O)Nc2ccccc2F)c(C)c1 the results were HTT aggregate -19%, HTT cytoprotect -47%, ALDH1A1 block -4% and IMPase Li cell 2%.
Screening COc1ccc2cc(C(=O)c3ccccc3)c(=O)oc2c1 returned HTT aggregate 5%, HTT cytoprotect -23%, IMPase cell inh 9, ALDH1A1 block 14µM*, IMPase Li cell -13%[38.3 µM] and HPGD inh -12%.
CC(C)COc1cccc(C(=O)Nc2ccc(-c3nc4ncccc4o3)cc2)c1 was read as IMPase cell inh 2.
For C=C(C)Cn1c(SCC(=O)Nc2cccc(C)c2)nc2sc3c(c2c1=O)CCCC3 the results were IMPase cell inh 6.
For N#Cc1ccccc1OC[C@H](O)CNCCNC(=O)Nc1ccccc1 the results were HTT cytoprotect 32µM*, IMPase cell inh 2, ALDH1A1 block -6%, IMPase Li cell 4% and HPGD inh -3%.
`O=C(O)CCCN=C1NC2(CCCC2)Cc2ccccc21` gave HTT aggregate 4%, HTT cytoprotect 6%[10 µM], IMPase cell inh 8, ALDH1A1 block 5%, IMPase Li cell -4% and HPGD inh 3%.
Screening Cc1cc(OCC(=O)Nc2ccc(F)c(F)c2)nc(C(C)C)n1 returned HTT aggregate 2%, HTT cytoprotect -1%, IMPase cell inh 6, ALDH1A1 block 25µM*, IMPase Li cell 2%[38.3 µM] and HPGD inh -12%.
COc1cccc(CNC(=O)CCC2CCCN(C(=O)c3cccc(Cl)c3)C2)c1 (centres undefined) was read as HTT aggregate 2%[9.22 µM], HTT cytoprotect 14%[10 µM], ALDH1A1 block inconclusive and IMPase Li cell 7%.
For Nc1ccc(S(=O)(=O)N2CCCC2)cc1Cl the results were HTT aggregate -1%[9.22 µM] and HTT cytoprotect 11%[10 µM].
